This is an account of results in PubChem BioAssay AID463173 (ICCB-Longwood Screening Facility, Harvard Medical School, 2010).

The campaign covered roughly 52,000 compounds. About 4,300 (8.3%) were called active. This is one part of a sample in which actives are shown more often than they occur. Unmarked numbers belong to inactive results. Cut-off read from the data, not from the text of the source: active = survival mostly below about 52% (no sharp cut-off); inactive = mostly above about 56%.

The test system of this test is DeltatarO mutant. Briefly: growth inhibition of S. aureus wild type versus tarO mutant, primary screen, teichoic acid synthesis inhibitors, RN4220, OD600 (AID 463173). The conditions noted are these: OD600, 18 h, active compounds read low, screened at 18.75 µg/mL (by protocol).
Turning to `CCc1cccc(NC(=O)c2ccc3c(=O)n4nc(Nc5ccccc5OC)sc4nc3c2)c1`, the survival was 74%.

With `CCOc1ccc(NC(=O)CSc2ncc3c(n2)-c2ccc(Cl)cc2N(Cc2ccccc2)S3(=O)=O)cc1`, the survival was 99%. Consider `Cc1cccc(CCNC(=O)c2nc(-c3ccc(Cl)cc3)n3c2CCCCC3)c1`, for which the survival is 89%.

Consider `COc1cccc(CSc2nc3ccncc3n2CC(=O)Nc2ccc(OC)c(OC)c2OC)c1`, for which the survival was 98%. In the case of `Cc1cccc(S(=O)Cc2ccc(C(=O)NC3CCCCCC3)o2)c1` (stereo not drawn), the survival was 81%. In the case of `CCc1ccc(NC(=O)CC2C(=O)N(c3ccc(Cl)cc3)C(=O)N2Cc2cccs2)cc1` (stereo not drawn), the survival was 60%. Take `Cc1cccc(C)c1NC(=O)Cn1nc(C)c2sc3ccccc3c2c1=O`: the survival is 99%.

Consider `COc1ccc(OCC(=O)Nc2ccc(O)c(-c3nc4ccccc4s3)c2)cc1`, for which the survival is 43% (active). Take `COc1cc(OC)c(NC(=O)Nc2ccccc2OCc2cc(=O)n3cc(C)ccc3n2)cc1Cl`: the survival is 103%. As for `CCc1ccc(-c2cn3nc(CC)sc3n2)cc1`, the survival is 66%. `Cc1nnc(N(C)C(=O)CNC(=O)c2ccccc2)s1`: the survival was 75%. Take `CC1CCN(C(C(=O)O)c2ccccc2)CC1` (stereo not drawn): the survival was 98%. For `COc1ccc(-c2cc(C(=O)O)n(Cc3ccccc3)n2)cc1`, the survival was 76%. On to `O=C(Nc1ccc(F)cc1C(F)(F)F)C1CCN(c2ncccn2)CC1`, for which the survival is 76%. On to `Fc1ccc(-n2cc(-c3ccccc3)c3c(NC4CCCCC4)ncnc32)cc1`, for which the survival is 85%.

`Cc1c(Cl)cccc1NS(=O)(=O)c1ccc(NS(=O)(=O)c2ccc3c(c2)OCCO3)cc1`: the survival was 13% (active). Consider `COc1ccc(OC)c(CNC(=O)Cc2ccc(NC(=O)N3CCCCc4ccccc43)cc2)c1`, for which the survival is 99%. For the compound `COc1ccc(CCNC(=O)Cn2c(=O)c3cccn3c3ccc(F)cc32)cc1OC`, the survival was 72%. Take `COc1cccc(C(=O)Nc2nc3ccc(S(=O)(=O)N4CCCC4)cc3s2)c1`: the survival was 79%. For `Cc1ccc(Nc2nc(Nc3ccc(C)c(C)c3)nc(N3CCOCC3)n2)cc1C`, the survival was 34% (active). As to `Cc1ccc(NC(=O)CCCn2c3ccccc3c(=O)c3cc(C)ccc32)c(Br)c1`, the survival is 38% (active). As to `O=C(Cn1c(=O)c2cccn2c2ccccc21)NCCc1ccccc1`, the survival is 62%. To `CCOc1ccccc1N1CC(c2nc3ccccc3n2CCOc2ccc(C(C)(C)C)cc2)CC1=O` (stereo not drawn) belongs 62%. As to `O=C1CC(c2ccccc2)Sc2ccccc2N1Cc1ccc(F)cc1` (stereo not drawn), the survival is -2% (active). `COC(=O)c1ccc(NC(=O)Cc2coc3cc(C)ccc23)cc1`: the survival was 91%. As for `Cc1c(C(=O)N(Cc2ccc(N(C)C)cc2)Cc2ccco2)oc2cc(Br)ccc12`, the survival is 68%. Regarding `O=C(Nc1ccccc1)C(Cc1ccccc1)N1Cc2ccccc2C1=O` (stereo not drawn), the survival was 77%. To `Cc1cccc(NC(=O)CSc2nc3ccccc3nc2N2CCOCC2)c1C` belongs 51%; to `Cc1ccc(-c2ccc(CCC(=O)O)n2-c2cccc(C)c2C)cc1`, 34% (active); to `CCc1ccc(-c2nn(CC(=O)NC3CCCC3)c3c2cnc2ccc(C)cc23)cc1`, 37% (active). Turning to `CC(=O)Nc1ccc2nc(SCc3ccccc3)sc2c1`, the survival is 63%.

Consider `Cc1cc(-c2ccc(S(=O)(=O)N3CCN(c4ccc(Cl)cc4)CC3)s2)on1`, for which the survival was 124%.

As to `Cc1c(C(=O)N(Cc2cccc(Cl)c2)Cc2ccco2)oc2ccccc12`, the survival was 40% (active).

As for `CCc1cc(CC)c(/C=N/NC(N)=O)c(CC)c1/C=N/NC(N)=O`, the survival was 94%. On to `CCc1cccc(N2C(=O)CSC23C(=O)Nc2ccccc23)c1` (stereo not drawn), for which the survival was 85%. Consider `N=c1n(CCN2CCCCC2)c2ccccc2n1CC(O)COc1ccccc1` (stereo not drawn), for which the survival is 163%. To `CCC(C)NC(=O)c1nn(-c2ccc(C)cc2)nc1CO` (stereo not drawn) belongs 94%; to `CCOC(=O)c1ccccc1NC(=O)Cn1ccn2nc(-c3ccc(OCC)cc3)cc2c1=O`, 115%; to `CCOC(=O)CN(Cc1ccccc1)C(C(=O)NC1CCCCC1)c1ccc(OC)cc1` (stereo not drawn), 20% (active). For `CCCCS(=O)(=O)c1oc(-c2ccc(F)cc2)nc1S(=O)(=O)c1ccccc1`, the survival was 4% (active). For `CCOc1ccc(-c2c(C)nn3c(C)c(C(=O)NCc4cccc(OC)c4)cnc23)cc1OCC`, the survival was 77%. On to `COC1CCCC(C(=O)Nn2c(C3CC3)nc3ccccc3c2=O)C1` (stereo not drawn), for which the survival was 69%.

For `CCCNC(=O)c1c(NC(=O)c2ccc(C)cc2)sc2c1CCCCC2`, the survival is 65%. Take `COc1ccc(-c2noc(-c3ccc(N4CCCC4)c([N+](=O)[O-])c3)n2)cc1OC`: the survival is 59%. Consider `CN(C(=O)CSc1nc2ccc(NC(=O)CCc3ccccc3)cc2s1)c1ccccc1`, for which the survival is 73%.

In the case of `CCOc1ccccc1CNC(=O)c1cccn1-c1nnc(N2CCCCC2)s1`, the survival was 131%.

Turning to `Cc1ccc(-c2nc3cc(C(C)C)ccc3o2)cc1NC(=O)c1cccs1`, the survival was 57%.

With `Cc1cccc(-c2cc(NC(=O)c3ccccc3C)n(-c3ccccc3)n2)c1`, the survival was 80%.

Turning to `Cc1cc(O)c(-c2ccnc3cc(-c4ccccc4)nn23)cc1Cl`, the survival was 114%. The value for `CC(C)CSc1nnc(-c2ccccc2)c(-c2ccccc2)n1` was -8% (active); that for `O=C(NCc1ccc2c(c1)CCN2C(=O)c1ccccc1)Nc1cccc(C(F)(F)F)c1` was 123%. `CCc1cccc(NS(=O)(=O)c2ccc3c(c2)n(C)c(=O)c(=O)n3C)c1`: the survival was 73%.

As for `CCN1C(=O)CC(C(=O)Nc2ccc(OC)cc2)SC1=Nc1ccc(C)c(C)c1` (stereo not drawn), the survival was 50%.

Take `CN=C1SC(CC(=O)NC)C(=O)N1C` (stereo not drawn): the survival is 86%. For `O=c1oc2ccccc2cc1-c1cn2cc(Cc3ccc(Cl)cc3)sc2n1`, the survival was 84%. `Cc1cc(C)c2oc(C(=O)Nc3nc4ccc(Cl)cc4s3)cc(=O)c2c1`: the survival is 61%. As to `CCCCOc1ccc(C(=O)Nc2ccc3c(c2)CCCN3C(=O)c2cccs2)cc1`, the survival was 83%. On to `O=c1c2ccccc2n(Cc2ccccc2Cl)c(=O)n1CCc1ccccc1`, for which the survival is 60%.
